Test results: PubChem BioAssay (NCATS)
Results filed as inconclusive are left out. Active and inactive are the calls of the source. Calls come from the whole dose curve; as a rule, active = well fitted cell-killing curve with a large enough effect; inconclusive = small, poorly fitted or top-dose-only effect, or effect the other way; inactive = flat fitted curve, though single readings scatter. *1 amine or outer side, *2 acyl side, *3 side chain or, on linkers, in order; H or OH if unused. Where a SMILES comes first, the peptide text is derived from it. [ ]: non-standard residue; d: D form. The star is where a group is joined. X13 = O=C(C(CC(O)CO)O[*:1])[*:2]; AMC = Cc1cc(=O)oc2cc(N*)ccc12; NMeV = CN[CH](C(=O)O)C(C)C; Cbz = O=C(OCc1ccccc1)*; NMeA = CN[CH](C)C(=O)O; βAla = NCCC(=O)O

Columns and labels:
Test in all cases: Primary qHTS to identify gynecologic anti-cancer compounds using libraries of approved drugs and bioactive compounds (AID 1345084); note: nearly all actives have a fitted effect of over 55% in size
Details in all cases: Gynecologic cancer cell panel viability, ATPlite luminescence, 48 h; series mostly up to 57.5 µM
SKOV3 = tested on: SKOV3
In short: (§1)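 Five-concentration response, 48 h; readout is ATP-driven luciferase luminescence.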

Tov-21-G = tested on: Tov-21-G
In short: as §1

Tov112D = tested on: Tov112D
In short: as §1
% is set by controls: 0 for no effect and ±100 for the full control effect.

CC(=O)OCC1=C[C@@H]2OC(=O)C3=CO[C@@H](O[C@@H]4O[C@H](CO)[C@@H](O)[C@H](O)[C@H]4O)[C@H]1[C@@H]32
inactive: Potency (SKOV3) | Potency (Tov-21-G) | Potency (Tov112D)

CCC(C)C1NC(=O)C2CCCN2C(=O)C(CC(O)CO)OC(=O)CCNC(=O)C(C)N(C)C(=O)C(C(C)C)N(C)C1=O (stereo not drawn) (cyclo([X13]PI[NMeV][NMeA][βAla]); configuration not given here)
inactive: Potency (SKOV3) | Potency (Tov-21-G) | Potency (Tov112D)

O=C(c1c2ccccc2cc2ccccc12)N1CCC(N2CCC[C@@H](C(=O)N3CCOCC3)C2)CC1
inactive: Potency (SKOV3) | Potency (Tov-21-G) | Potency (Tov112D)

CCCc1[nH]nc2c1C(c1cc(Cl)cc(Cl)c1O)C(C#N)=C(N)O2 (stereo not drawn)
inactive: Potency (SKOV3) | Potency (Tov-21-G) | Potency (Tov112D)

C/C=C(/C)C(=O)O[C@@H]1C[C@@H](OC(=O)/C(C)=C\C)[C@@]2(C)C3C(=O)C=C(C)C2C3C1(C)C
inactive: Potency (SKOV3) | Potency (Tov-21-G) | Potency (Tov112D)

C=C[C@]1(C)C[C@@H](OC(=O)CSC2C[C@H]3CC[C@@H](C2)N3C)[C@]2(C)[C@H](C)CC[C@]3(CCC(=O)[C@H]32)[C@@H](C)[C@@H]1O (stereo partly drawn)
inactive: Potency (SKOV3) | Potency (Tov-21-G) | Potency (Tov112D)

CC1(C(=O)O)CCCC2(C)C3CCC4CC3(CCC12)CC4C(=O)O (stereo not drawn)
inactive: Potency (SKOV3) | Potency (Tov-21-G) | Potency (Tov112D)

CC1=C(CO)C2(C)CCCC(C)(C)C2C(O)C1O (stereo not drawn)
inactive: Potency (SKOV3) | Potency (Tov-21-G) | Potency (Tov112D)

C=C1CCC2C(C)(C)CC(=O)CC2(C)C1CCC(C)CCO (stereo not drawn)
inactive: Potency (SKOV3) | Potency (Tov-21-G) | Potency (Tov112D)

Cc1cc(=O)oc2cc(NC(=O)[C@H](CCC(=O)O)NC(=O)[C@H](CC(C)C)NC(=O)[C@H](CC(C)C)NC(=O)OCc3ccccc3)ccc12 (Cbz-Leu-Leu-Glu-{AMC})
inactive: Potency (SKOV3) | Potency (Tov-21-G) | Potency (Tov112D)

CC(NC(=O)c1ccccc1N)C(=O)O (stereo not drawn)
inactive: Potency (SKOV3) | Potency (Tov-21-G) | Potency (Tov112D)

CC1(C)CC[C@]2(C(=O)O[C@@H]3O[C@H](CO)[C@@H](O)[C@H](O)[C@H]3O)CC[C@]3(C)C(=CCC4[C@@]5(C)C[C@H](O)[C@H](O[C@@H]6O[C@H](C(=O)O)[C@@H](O)[C@H](O)[C@H]6O)[C@@](C)(CO)C5CC[C@]43C)C2C1 (stereo partly drawn)
inactive: activity change, negative = cytotoxicity (SKOV3) 14.6% [at 6.55 µM] | activity change, negative = cytotoxicity (Tov-21-G) -2.15% [at 6.55 µM] | activity change, negative = cytotoxicity (Tov112D) 8.5% [at 6.55 µM]

COc1ccc(-n2c(=O)[nH]c3cc(C(=O)NCc4ccc(Cl)cc4)sc3c2=O)nc1OC
inactive: Potency (SKOV3) | Potency (Tov-21-G) | Potency (Tov112D)

CC(C)(C)NS(=O)(=O)c1ccc(-c2ccc3[nH]nc(N)c3c2)cc1
inactive: Potency (SKOV3) | Potency (Tov-21-G) | Potency (Tov112D)

C=C(C(=O)O)[C@@H]1CC[C@H](C)[C@@H]2CC(=O)C(C)=C2C1
inactive: Potency (SKOV3) | Potency (Tov-21-G) | Potency (Tov112D)

COc1cc(/C=C/c2ccccc2)c(C(=O)O)c(O)c1CC=C(C)C
inactive: Potency (SKOV3) | Potency (Tov-21-G) | Potency (Tov112D)

COC(=O)C1=COC(OC2OC(CO)C(O)C(O)C2O)C2C(C)CC(=O)C12O (stereo not drawn)
inactive: Potency (SKOV3) | Potency (Tov-21-G) | Potency (Tov112D)

CC1(C)CCC2(C(=O)O)CCC3(C)C(=CCC4C5(C)CCC(O)C(C)(CO)C5C(O)CC43C)C2C1 (stereo not drawn)
inactive: Potency (SKOV3) | Potency (Tov-21-G) | Potency (Tov112D)

C[C@]1(OC(=O)/C=C/c2ccc(O)cc2)C[C@@H](O)[C@]2(O)C=CO[C@@H](O[C@@H]3O[C@H](CO)[C@@H](O)[C@H](O)[C@H]3O)C12 (stereo partly drawn)
inactive: Potency (SKOV3) | Potency (Tov-21-G) | Potency (Tov112D)

O=C(O)C(Cc1ccccc1)NC(=O)C1CCCN1 (stereo not drawn) (H-Pro-Phe-OH; configuration not given here)
inactive: Potency (SKOV3) | Potency (Tov-21-G) | Potency (Tov112D)

O=C(O)c1ccnc(-c2cc(C(=O)NCCc3ccccc3)ccn2)c1
inactive: Potency (SKOV3) | Potency (Tov-21-G) | Potency (Tov112D)

C=C(COC(=O)CC(C)C)C1Cc2cc(C(C)=O)ccc2O1 (stereo not drawn)
inactive: Potency (SKOV3) | Potency (Tov-21-G) | Potency (Tov112D)

COc1cc(Nc2nc3ccccc3nc2NS(=O)(=O)c2cccc(NC(=O)c3ccc(C)c(OC)c3)c2)cc(OC)c1
inactive: Potency (SKOV3) | Potency (Tov-21-G) | Potency (Tov112D)

NC1(c2ccc(NC(=O)c3ccnc(-c4cc(C(=O)O)ccn4)c3)cc2)CC1
inactive: Potency (SKOV3) | Potency (Tov-21-G) | Potency (Tov112D)

CCc1cccc2c3c([nH]c12)[C@@](CC)(CC(=O)O)OCC3
inactive: Potency (SKOV3) | Potency (Tov-21-G) | Potency (Tov112D)

CC(=O)O[C@@H](C[C@@H]1C=C(C)C(=O)O1)[C@H](C)[C@H]1CCC2[C@@]3(C)CC[C@H](O[C@@H]4O[C@H](CO)[C@@H](O)[C@H](O)[C@H]4O[C@@H]4O[C@@H](C)[C@H](O)[C@@H](O)[C@H]4O)C(C)(C)C3CC[C@@]2(C)[C@@]12COC(=O)C2 (stereo partly drawn)
inactive: activity change, negative = cytotoxicity (SKOV3) 14.4% [at 11.6 µM] | activity change, negative = cytotoxicity (Tov-21-G) 2.35% [at 11.6 µM] | activity change, negative = cytotoxicity (Tov112D) 13.8% [at 11.6 µM]
